{"source": "PubChem BioAssay AID1573", "about": "(National Center for Advancing Translational Sciences (NCATS), 2009)", "note": "Inconclusive results are not listed. Activity calls are given as the source filed them. Calls follow the shape of the dose curve; as a rule, active = well fitted inhibition curve with a large enough effect; inconclusive = small, poorly fitted or top-dose-only effect; inactive = no such curve, though single readings can be large or run the other way."}
{"target": "Thyroid hormone receptor beta (Homo sapiens) (UniProt P10828)", "sequence (P10828 whole entry, looked up, the tested form may be a part)": "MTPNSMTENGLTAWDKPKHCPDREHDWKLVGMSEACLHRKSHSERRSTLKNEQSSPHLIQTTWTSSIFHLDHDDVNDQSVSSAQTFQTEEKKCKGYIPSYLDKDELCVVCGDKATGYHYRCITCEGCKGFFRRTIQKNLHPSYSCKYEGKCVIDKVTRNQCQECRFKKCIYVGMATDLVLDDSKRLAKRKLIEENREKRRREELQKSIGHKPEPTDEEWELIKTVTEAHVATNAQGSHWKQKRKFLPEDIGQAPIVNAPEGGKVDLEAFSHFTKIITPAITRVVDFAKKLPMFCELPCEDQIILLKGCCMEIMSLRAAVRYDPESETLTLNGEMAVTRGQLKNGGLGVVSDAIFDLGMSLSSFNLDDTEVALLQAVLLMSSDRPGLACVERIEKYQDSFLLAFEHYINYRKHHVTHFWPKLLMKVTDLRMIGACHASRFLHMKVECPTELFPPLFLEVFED", "experiment": "Concentration Response Confirmation Assay for Inhibitors of the Interaction of Thyroid Hormone Receptor and Steroid Receptor Coregulator 2", "conditions": "TRb LBD + Texas Red SRC2 peptide, fluorescence polarization, 5 h; series mostly up to 92.2 µM; activity, negative = inhibition: at the top concentration", "excerpt": "NIH Molecular Libraries Probe Production Network [MLPCN] NIH Chemical Genomics Center [NCGC] MLPCN Grant: DK058080 Assay Provider: R. Kip Guy, St. Jude Children's Research Hospital NCGC Assay Overview: Thyroid receptor (TR) regulates many homeostatic processes including basal metabolism, cardiovascular function, body weight, and lipid trafficking. TR modulators are potential therapeutics for obesity and hyperlipidemias but current thyroid analogs have undesirable side effects, particularly cardiac stimulation. To identify inhibitors that specifically prevent the interaction of TR with the steroid receptor coregulator 2 (SRC2), a fluorescence polarization assay was screened. This assay detects interaction of the ligand-binding domain of human TRb with a Texas Red labeled SRC2 peptide, corresponding to a 20 amino acid region of the nuclear receptor interaction domain (Arnold et al., 2006). Small molecule inhibitors that block the interaction of TR and SRC2 are detected by a decrease in fluorescence polarization. This assay is a confirmation assay for AID 1469. Arnold, L. A.; Estebanez-Perpina, E.; Togashi, M.; Shelat, A.; Ocasio, C. A.; McReynolds, A. C.; Nguyen, P.; Baxter, J. D.; Fletterick, R. J.; Webb, P.; Guy, R. K. A high-throughput screening method to identify small molecule inhibitors of thyroid hormone receptor coactivator binding. Sci STKE 2006, p 13.\nNCGC Assay Protocol Summary: For screening, 5 uL/well 0.6 uM TRb and 20 nM SRC2 Texas Red in protein buffer (20mM Tris hydrochloride, 100mM NaCl, 10% glycerol, 1mM EDTA, 0.01% NP-40, 1mM DTT, 1uM T3 and 5% DMSO) was dispensed into black solid 1536-well plates (Grenier) using a solenoid-based dispenser. […] The plates were read by an Envision (Perkin Elmer) to detect fluorescence polarization of SRC2 Texas Red (555 nm excitation and 632 nm emission). […] Keywords: NIH Roadmap, MLPCN, MLI, MLSMR, qHTS, NCGC, qHTS, thyroid hormone receptor, steroid receptor coactivator, fluorescence polarization"}
{"smiles": "CCn1nc(-c2cccs2)nc2c(=O)n(C)c(=O)nc1-2", "activity, negative = inhibition": "-10.7% (inactive)"}
{"smiles": "CN1CC[C@@]2(C)c3cc(O)ccc3N(C)C2O1", "note": "(stereo partly drawn)", "Potency": "25.1 µM (active)"}
{"smiles": "COP(=S)(OC)Oc1ccc([N+](=O)[O-])cc1", "Potency": "25.1 µM (active)"}
